Here are results for 40 compounds from PubChem BioAssay (NCATS).

Structures are written as SMILES. Records with an inconclusive call do not appear. Unmarked numbers belong to inactive results. Active and inactive are the calls of the source. Unless noted, the call rests on the fitted dose curve; in most records, active means well fitted curve in either direction with a large enough effect (not every such curve was filed as active); inconclusive means small, poorly fitted or top-dose-only effect, or another doubt; inactive means flat fitted curve, though single readings scatter.

Chain of Cytochrome P450 1A2 (Homo sapiens) (P05177 whole entry, looked up): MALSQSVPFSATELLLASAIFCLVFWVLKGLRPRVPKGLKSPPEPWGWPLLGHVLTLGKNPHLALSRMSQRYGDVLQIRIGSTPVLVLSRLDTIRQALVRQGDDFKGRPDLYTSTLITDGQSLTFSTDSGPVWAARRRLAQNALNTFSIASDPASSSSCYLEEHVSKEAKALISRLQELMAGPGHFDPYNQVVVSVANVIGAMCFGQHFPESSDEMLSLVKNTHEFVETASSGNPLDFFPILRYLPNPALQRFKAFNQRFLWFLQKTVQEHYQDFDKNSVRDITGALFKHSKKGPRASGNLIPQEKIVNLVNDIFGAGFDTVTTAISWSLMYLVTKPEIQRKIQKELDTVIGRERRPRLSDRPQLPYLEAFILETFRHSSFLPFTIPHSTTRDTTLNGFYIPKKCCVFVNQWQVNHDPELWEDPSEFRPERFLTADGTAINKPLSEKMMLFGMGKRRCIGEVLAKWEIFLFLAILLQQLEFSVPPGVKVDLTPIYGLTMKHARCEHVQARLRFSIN

For the first assay, the target named is Cytochrome P450 1A2 (Homo sapiens) (UniProt P05177). Briefly: p450-cyp1a2 (AID 410; calls by dose curve; further: potency means the concentration at half of the fitted maximal effect;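 on activity change, negative = inhibition: -100% = full effect of reference inhibitor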). To be noted: recombinant CYP1A2, luciferin-ME demethylation, luminescence; series mostly up to 11.4 µM; activity change, negative = inhibition: at the top concentration. In a few lines:
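Luminescent demethylation readout: Luciferin-ME (100uM, equal to Km) turned over by 20nM CYP1A2 for 60 min at room temperature after NADPH regeneration addition, following 10 min compound preincubation. Normalization used 57 uM furafylline as full inhibition.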
For the compound `O=C(O)C1(C(=O)O)CCN(S(=O)(=O)c2ccccc2)CC1`, the activity change, negative = inhibition was 14% [at 2.29 µM].

In the case of `CN(C)CCNc1nc2c(c(=O)n(C)c(=O)n2C)n1C`, the “activity change, negative = inhibition” value is -7.7%.

For `COc1ccc(OC)c(-c2cc(C(=O)O)c3cc4ccccc4cc3n2)c1`, the activity change, negative = inhibition is -21.4% [at 2.29 µM].

With `CN=C(N)/N=C(\N)Nc1cc2ccccc2c2ccccc12`, the Potency was 251 nM (active).

Take `Oc1ccc2ccccc2c1CN(Cc1c(O)ccc2ccccc12)C1CCCCC1`: the Potency was 631 nM (active).

For `CN(C)C(=O)c1ccc(-c2nc(Nc3ccncc3)c3ccccc3n2)cc1`, the Potency was 7940 nM (active).

On to `c1ccc(C(CCN2CC3CCC(CC3)C2)c2ccccc2)cc1`, for which the “activity change, negative = inhibition” value was 9.3%.

As for `Cc1cn([C@H]2C[C@H](O)[C@@H](COC(N)=O)O2)c(=O)[nH]c1=O`, the activity change, negative = inhibition was -14.6% [at 2.29 µM].

For the compound `C[C@]12CC[C@H]3c4ccc(O)cc4CC[C@@H]3[C@H]1C/C(=N/O)[C@H]2O`, the “activity change, negative = inhibition” value is -12.7%.

On to `CCOC(=O)C1=C(C)NC(=O)N[C@@H]1c1coc2cc(C)cc(C)c2c1=O`, for which the Potency is 2510 nM (active).

`N/C(CC/C(N)=N/O)=N\O`: the “activity change, negative = inhibition” value is -17.8%.

Regarding `c1ccc2sc(SCCSc3nc4ccccc4s3)nc2c1`, the Potency is 794 nM (active).

In the case of `O=C(O)[C@@H](c1ccccc1)[C@@H](C(=O)O)c1ccccc1`, the activity change, negative = inhibition is -12% [at 2.29 µM].

In the case of `O=C(O)c1nn(-c2ccccc2-c2n[nH]c(=O)[nH]c2=O)c(=O)[nH]c1=O`, the “activity change, negative = inhibition” value is -21.2%.

Take `NNC(=O)c1ccc[n+](CCc2ccccc2)c1`: the “activity change, negative = inhibition” value is -20.7%.

Consider `CN(Cc1cc(Cl)cc(Cl)c1O)Cc1c(O)ccc2ccccc12`, for which the Potency is 631 nM (active).

Turning to `NS(=O)(=O)c1cc2c(cc1Cl)=NC(CCC(=O)O)=NS=2(=O)O`, the “activity change, negative = inhibition” value was 5%.

For `CC[C@H]1CN(C)[C@H]2Cc3c([nH]c4ccccc34)C(=O)C[C@H]1[C@H]2C(=O)OC`, the “activity change, negative = inhibition” value is -10.5%.

As for `O=C(O)[C@@H]1[C@@H](C(=O)O)[C@]23C[C@@]2(C(=O)O)[C@]2(C(=O)O)CCC3=C3CCCC312`, the Potency was 2510 nM (active).

For `CCCn1cnc2c(SCc3ccc(Cl)cc3)nc(N)nc21`, the Potency is 1260 nM (active).

As to `Clc1cc2c(c(CSC3=NCN(CC4CC4)CN3)c1)OCOC2`, the Potency is 3160 nM (active).

For the compound `CCOC(=S)SCC(=O)O`, the “activity change, negative = inhibition” value is -12.2%.

For the compound `C[N+](C)(N)CCC[N+](C)(C)N`, the “activity change, negative = inhibition” value is -12%.

Test system in another assay: not listed separately
Kind of assay: NFAT Signaling Pathway (AID 444).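 Further: carbachol stimulus at about its EC50 of 1 µM final; on the % scale 0 is the no-effect control and ±100 the full control effect.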 Conditions: Jurkat NFAT-bla M1, carbachol, beta-lactamase ratio, 5 h; at 7.69 µM (top of the series) unless noted. In a few lines: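 Jurkat cells carrying an NFAT-driven β-lactamase reporter and co-transfected muscarinic M1 receptor were treated with compound plus carbachol (1 uM final, an EC50 level) for 5 h at 37 °C. CCF4 loading followed for 1 h at RT; 460/530 nm ratio gave %activity.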
As to `O=C(O)CC(CC(=O)O)n1cccc1`, the activity change, negative = inhibition is 8.97%.

For the compound `CC(C)(CN)CN`, the activity change, negative = inhibition was 2.82%.

`O=C(O)NCC1CCCCC1` (tested in a mixture with another compound): the activity change, negative = inhibition was 22.8%.

For `O=C(O)CCC(=O)c1ccc2ccc3cccc4ccc1c2c34`, the activity change, negative = inhibition was 19.9%.

Take `O=C(O)c1cc2ccccc2c(S(=O)(=O)O)c1O`: the activity change, negative = inhibition was 7.56%.

As to `CCCCN1CSC(=S)N(Cc2ccccc2)C1`, the activity change, negative = inhibition is -0.909%.

For `COCCn1c(=O)c(-c2cc(F)cc(F)c2)nc2cnc(Oc3ccccc3)nc21`, the activity change, negative = inhibition is -3.81%.

`S=C(Nc1ccc2cn[nH]c2c1)Nc1ccc2cn[nH]c2c1`: the activity change, negative = inhibition was 19.4%.

Regarding `CC(C)NC1(C(N)=O)CCN(Cc2ccccc2)CC1`, the activity change, negative = inhibition was -10.3%.

On to `O=C1/C(=C/c2cccnc2)SC(=S)N1Cc1ccco1`, for which the activity change, negative = inhibition was -2.58%.

Turning to `COc1ccc(-c2cc([C@H](O)[C@@H]3CCCCN3)c3ccccc3n2)cc1`, the activity change, negative = inhibition is 23.2%.

Turning to `NCCCc1c(-c2ccccc2)nc(N)[nH]c1=O`, the activity change, negative = inhibition is 4.17%.

Consider `c1ccc2c(CN3CCN(Cc4c[nH]c5ccccc45)CC3)c[nH]c2c1`, for which the activity change, negative = inhibition was 5.24%.

With `Cc1cnc(CNc2nc(-c3cccnc3)nc3ccccc23)cn1`, the activity change, negative = inhibition is 0.457%.

Consider `c1ccc2c(c1)nnn2CN1CCOCC1`, for which the activity change, negative = inhibition was -0.506%.

As to `CC[C@H](C(=O)c1cccs1)C(O)(C(F)(F)F)C(F)(F)F`, the activity change, negative = inhibition was 20.8%.

For the compound `N=C(N)SCc1ccc(Cl)cc1Cl` (tested in a mixture with another compound), the activity change, negative = inhibition is -21.9%.

As for `O=C(O)C1(C(=O)O)CCN(S(=O)(=O)c2ccccc2)CC1`, the activity change, negative = inhibition was 5.93%.

`CN(C)CCNc1nc2c(c(=O)n(C)c(=O)n2C)n1C`: the activity change, negative = inhibition is 4.81%.

For `COc1ccc(OC)c(-c2cc(C(=O)O)c3cc4ccccc4cc3n2)c1`, the activity change, negative = inhibition is 15.6%.

As for `CN=C(N)/N=C(\N)Nc1cc2ccccc2c2ccccc12`, the activity change, negative = inhibition was 27.5%.

As for `Oc1ccc2ccccc2c1CN(Cc1c(O)ccc2ccccc12)C1CCCCC1`, the activity change, negative = inhibition was -9.52%.

With `CN(C)C(=O)c1ccc(-c2nc(Nc3ccncc3)c3ccccc3n2)cc1`, the activity change, negative = inhibition is -7.95%.

For the compound `c1ccc(C(CCN2CC3CCC(CC3)C2)c2ccccc2)cc1`, the activity change, negative = inhibition was -81.8% (active).

For the compound `Cc1cn([C@H]2C[C@H](O)[C@@H](COC(N)=O)O2)c(=O)[nH]c1=O`, the activity change, negative = inhibition is 0.228%.

Turning to `C[C@]12CC[C@H]3c4ccc(O)cc4CC[C@@H]3[C@H]1C/C(=N/O)[C@H]2O`, the activity change, negative = inhibition was 3.7%.

`CCOC(=O)C1=C(C)NC(=O)N[C@@H]1c1coc2cc(C)cc(C)c2c1=O`: the activity change, negative = inhibition is 17.5%.

Take `N/C(CC/C(N)=N/O)=N\O`: the activity change, negative = inhibition is 7.17%.

Turning to `c1ccc2sc(SCCSc3nc4ccccc4s3)nc2c1`, the activity change, negative = inhibition was -22.4%.

On to `O=C(O)[C@@H](c1ccccc1)[C@@H](C(=O)O)c1ccccc1`, for which the activity change, negative = inhibition was 6.48%.

As to `O=C(O)c1nn(-c2ccccc2-c2n[nH]c(=O)[nH]c2=O)c(=O)[nH]c1=O`, the activity change, negative = inhibition was 18.8%.

On to `NNC(=O)c1ccc[n+](CCc2ccccc2)c1`, for which the activity change, negative = inhibition is -4.8%.

As for `CN(Cc1cc(Cl)cc(Cl)c1O)Cc1c(O)ccc2ccccc12`, the activity change, negative = inhibition was -4.41%.

On to `NS(=O)(=O)c1cc2c(cc1Cl)=NC(CCC(=O)O)=NS=2(=O)O`, for which the activity change, negative = inhibition is 7.52%.

For the compound `CC[C@H]1CN(C)[C@H]2Cc3c([nH]c4ccccc34)C(=O)C[C@H]1[C@H]2C(=O)OC`, the activity change, negative = inhibition was 11.7%.

Consider `O=C(O)[C@@H]1[C@@H](C(=O)O)[C@]23C[C@@]2(C(=O)O)[C@]2(C(=O)O)CCC3=C3CCCC312`, for which the activity change, negative = inhibition was 0.691%.

As for `CCCn1cnc2c(SCc3ccc(Cl)cc3)nc(N)nc21`, the activity change, negative = inhibition was -4.9%.

As for `Clc1cc2c(c(CSC3=NCN(CC4CC4)CN3)c1)OCOC2`, the activity change, negative = inhibition was -19.2%.

In the case of `CCOC(=S)SCC(=O)O`, the activity change, negative = inhibition was 9.65%.

Regarding `C[N+](C)(N)CCC[N+](C)(C)N`, the activity change, negative = inhibition is 24.5%.
